# The supplement of paper PMC10681739
# Columns and labels:
# ETS1 [1] = molecular target: T1, ETS1 (UniProt P14921); experiment: ETS1 binding intensity (PBM fluorescence), ETS1 alone (arbitrary fluorescence units); higher = stronger binding; settings: ETS1 concentration 1 nM; RUNX1 concentration 0 nM
# T1 sequence: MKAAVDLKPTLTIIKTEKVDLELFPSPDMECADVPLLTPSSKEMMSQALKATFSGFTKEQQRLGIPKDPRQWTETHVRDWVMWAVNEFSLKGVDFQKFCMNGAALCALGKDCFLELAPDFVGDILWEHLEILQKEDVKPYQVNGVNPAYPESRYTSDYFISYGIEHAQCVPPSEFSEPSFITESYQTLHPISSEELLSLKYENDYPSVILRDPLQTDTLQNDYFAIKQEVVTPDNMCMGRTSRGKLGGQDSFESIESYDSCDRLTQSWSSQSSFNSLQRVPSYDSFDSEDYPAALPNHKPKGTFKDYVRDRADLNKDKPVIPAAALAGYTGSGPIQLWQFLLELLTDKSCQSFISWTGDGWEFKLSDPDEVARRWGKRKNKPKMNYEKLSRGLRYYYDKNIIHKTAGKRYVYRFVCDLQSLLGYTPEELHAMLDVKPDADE
# RUNX1 [2] = molecular target: RUNX1 (UniProt Q01196); experiment: RUNX1 binding intensity (PBM fluorescence), RUNX1 alone (arbitrary fluorescence units); higher = stronger binding; settings: RUNX1 concentration 2 nM; ETS1 concentration 0 nM
# Description: (§1)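 Cooperative gcPBM on 36-bp genomic probes with neighbouring ETS1 and RUNX1 sites. Recombinant human RUNX1 (2 nM) was incubated alone or with ETS1 (25 nM) and detected with anti-RUNX1 antibody plus Alexa488 secondary. Values are medians over 4 replicate spots; the RUNX1+ETS1 data were normalised to the RUNX1-only data. The probes sit in constant array flanks that are not printed.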
# ETS1 [3] = molecular target: T1, ETS1; experiment: ETS1 binding intensity (PBM fluorescence) in presence of RUNX1, normalised to ETS1-only experiment (arbitrary fluorescence units); higher = stronger binding; settings: ETS1 concentration 1 nM; RUNX1 concentration 25 nM
# RUNX1 [4] = molecular target: RUNX1 (UniProt Q01196); experiment: RUNX1 binding intensity (PBM fluorescence) in presence of ETS1, normalised to RUNX1-only experiment (arbitrary fluorescence units); higher = stronger binding; settings: RUNX1 concentration 2 nM; ETS1 concentration 25 nM
# Description: as §1
# 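Throughout, for RUNX1 binding intensity (PBM fluorescence) in presence of ETS1, normalised to RUNX1-only experiment: Full-length recombinant human ETS1 or RUNX1 bound to double-stranded 36-bp genomic probes on microarrays, detected by protein-specific primary antibody and Alexa488 secondary, spot fluorescence as median of four replicate spots.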
# 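Throughout, for RUNX1 binding intensity (PBM fluorescence), RUNX1 alone: Full-length recombinant human RUNX1 bound to double-stranded 36-bp genomic probes on a high-density microarray, scored as Alexa488 fluorescence per spot via anti-RUNX1 antibody, median of four replicate spots.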
# Sequence of RUNX1 (Q01196 whole entry): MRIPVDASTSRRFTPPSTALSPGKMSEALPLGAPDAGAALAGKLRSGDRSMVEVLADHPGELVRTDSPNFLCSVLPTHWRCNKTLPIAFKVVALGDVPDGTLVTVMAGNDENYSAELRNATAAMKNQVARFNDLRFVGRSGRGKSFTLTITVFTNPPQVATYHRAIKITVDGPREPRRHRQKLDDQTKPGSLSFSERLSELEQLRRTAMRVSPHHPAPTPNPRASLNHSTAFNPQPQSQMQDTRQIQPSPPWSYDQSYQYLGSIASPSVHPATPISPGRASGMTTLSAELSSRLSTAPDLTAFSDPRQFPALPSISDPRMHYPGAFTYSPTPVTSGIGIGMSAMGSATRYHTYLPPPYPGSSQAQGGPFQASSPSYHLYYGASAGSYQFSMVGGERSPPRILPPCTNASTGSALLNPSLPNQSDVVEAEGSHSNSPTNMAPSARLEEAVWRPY
Sequence,ETS1 binding intensity (ETS1 [1]),RUNX1 binding intensity (RUNX1 [2]),ETS1 binding intensity (ETS1 [3]),RUNX1 binding intensity (RUNX1 [4])
TCGGCGGATATGAAAAAAAGTCCGTGGTCACGTGCA,475,730,582,877
CGGGACTTCCTGTCTTCCCTGTTGCGGAGCTCTGAA,1720,780,1830,2000
ACAGGAAATGACATCAGAATCTCCAAACCACAACCA,1030,1390,5020,2110
TATTGTGTACTTCCCCTTCATGTTGTGGTTGGCTTT,449,1120,619,1560
CCGATTTCCCCGGACGTGGTGAGACCGCGCTTCGTC,591,835,855,1280
GACTGGACAACTTCCTGGTGGAAAACCGCGACTCTT,637,1050,2930,2340
ACACTGAGCTGAACGGAAATGTGGTTCTCACCTCAT,2670,774,3100,1140
CGCCGGCTCCCGGATGTTGTGGGGATCAGCGCCCGC,3270,771,3760,1260
GTCCTCCACTATTGTTTCCGGCCGCAGCAGAGGCGG,1870,1070,2090,2170
GTCAGGGGAACAGGATGTGGGTGGGAGCCAGCCCCA,4250,729,5560,2540
AACCAATCGAGCGGAGGAAACCGCGGCGTTAGCGTG,568,864,1020,840
AGGGCATAAACAGGATGTGGTGTTGGATGAAACCTT,5290,750,7490,1360
GCCCCCATGCTTCCTGTTGTGGGAGATGAAGTGTGG,1710,878,1710,1650
TGTATAACATCCTCATGTTCTGTGGGTGAGTTGAGC,481,824,356,871
TCCGGAAGTGGCACTGATGGGCGCCTGCGGCGGGGG,2720,758,5500,1030
CCCACCCGGAAATGAGCCAACAGTGGTTTCGCCCCG,1590,782,2010,1380
CATAGGAAGTGCTCAGCTCTCCTCCACCGCAAGTTT,452,806,2190,879
CGAGATCCTGGCCACGGATGCGGTGGCCGCGCCTCT,414,795,660,975
TGGGGAGGCAGGAAACGGGCCTTGTGGTTGGGGGGT,4210,770,16900,1020
GCCCTGACCCACATCCTGCCGCAGCCTGCTTGTCCT,979,1520,1350,7030
CTCCCCCTTTTTTTCCTGTGGTTTCATTGCATGTTG,454,6430,566,4190

Sequence,ETS1 binding intensity (ETS1 [1]),RUNX1 binding intensity (RUNX1 [2]),ETS1 binding intensity (ETS1 [3]),RUNX1 binding intensity (RUNX1 [4])
GCTCCGCTTCCGGGAGGCGGGGCTTCTGCGGGTTCC,698,737,2520,1710
ACTACAACTTCCGACTTGCATCACTGCGGTGGCGCT,425,942,573,1830
TGCAAGAGGAAGCTGGGGTTTGTGGTTCATGTTTTG,528,874,1000,1390
CCGCTTCCTTAGAGGTTAAGTGGTGGTGGTTCAGTT,473,856,391,1230
GCATTGTGCTTCCGCTCGGGGAAAGACCGCTTACGG,789,851,911,1590
CTTCTGGCGGAAGCGGCACAAGCCGCAGTACAGCGC,1070,738,2370,1190
ATGTTAACATCCTGCCATGAAAACCGCAAGAAGGGC,680,19000,3730,26000
CGTGGCGGAAGCCGCGGGGACTGCGGGGGCGGAGTG,537,924,528,893
CCTCCCGACCGGAAGCCCCGCCACAGAGCGGGTTGT,6240,848,8570,2420
CCCCCTGAACATCCGGGGCCTTTTAACCGCCCACGG,1290,937,1690,1790
GTCCTCTTCCTGTCCCCCAGGTGGGCATGTGGTTTG,519,988,751,1790
GACTCCATTTCCCGTCGGCTCGCGGTGGGAGCGCCG,417,981,453,1900
CAGCTTTCCGGCCTGCAGCACAGGCAATGTGGTTTT,341,1020,554,2150
TGTTTTTGTTTCCGTTTACAAACCACAACAAAGGTG,736,2390,1620,4730
TTAGGCTCATGGGAAATGTGGTTTCTAAATCGCGGG,494,912,639,988
GCCACACAGGCAGGAAAGCCACAGCCCACGTCTCCG,471,867,378,885
TGTGATAAGGATGTTCGTGTGCCTTGTGGTCAGGTG,623,889,1710,905
GGGGCGGCTTCCGGCGGCGTGACCTGACCGCAAGAG,995,2950,4920,9110
TTGGTGACCTCTTCCTGTCCGCTGTGGTGTTGTTAC,1080,841,1240,2350
CAAGCTGGCAGGAAGCGCGGTGCAACCACAAGAGTC,1870,765,6690,1260
TGATAAAACACAGGATGTGGTAAGGGAGCTGGCCAA,3350,682,14200,4550

Sequence,ETS1 binding intensity (ETS1 [1]),RUNX1 binding intensity (RUNX1 [2]),ETS1 binding intensity (ETS1 [3]),RUNX1 binding intensity (RUNX1 [4])
CCTGGGGGGCCGGAAGCCCCGCTGCGGCCCCAGCCC,3060,737,2480,1130
GACCAGGAAACGGGGCGTGGCGGCCGCCGTGGTTAC,449,806,485,857
TCTAGTAAAAGAGGAAGTTCTTAACCACATTTCCAT,2100,1020,9250,1620
GCAATGCCGCTACCGGAAGTGCGGGTCGCGCTCCCG,26000,749,26000,1620
CATGGTGGTGACGCAGGATGTGGTGGTGGTGTAGAA,2600,707,5340,937
CCCGTTCTCCGGAAGTGCGCGGGTTGGAGCTGAAGC,4390,760,5690,1600
GAAATTTCCGCTTTCTTTCTGCAGCAGGAACCGCGG,2670,849,2590,2550
CGAGGGAGCCGGAAAGATGGTGGTTACCAGATCTGC,608,766,992,926
GGAGCATCCCGGAAGTCGTCACTGCGGCCGCTCCCG,6420,690,8070,1770
CCTCAAAACCCGGAAACGCCTTGCGGGGCAGTGTGG,3330,789,4480,1400
TTCGGATTCCCGGAAGAACCCGCAGCAGCTCCCAGG,792,789,1020,1190
TTGCACACGTGGGCGGGAAGTGGTTAAGCGGCCTCA,1020,725,4280,1210
GAAAGCTGCACTATTTCCTGAGGTTAGAGGTTTAAA,522,815,502,1040
CCCACTCCACTTCCGCCACCGCCGCAGCCGCCGCTG,1430,1980,1420,5930
TTAACCAGACATTTCCTGTGGTCTAAGGTGACCCCA,859,1020,1090,2710
AGCCCGGCTTCCGGCGCGTGCCGCTGCGGCTGCAGG,791,678,1030,1370
TAAGTGCAGGAAACGGCTGTGTGGGTGTCAGTGATT,1350,689,1310,906
CAACGGCGTAGCCGGAAGTCAGTGGTTTTCGCCCCA,12100,721,18200,1650
AGCTTGCTTCCTGTCCCCAAAACCCACAGCACACGG,688,893,1120,2590
GAAATGAGAGAACGGAAACCACAAGTCAAGGGGCTT,1460,3620,2790,4480
GCCACATATTTCCTGTGACAACCCTGTGGTGTGGCT,641,848,723,1640

Sequence,ETS1 binding intensity (ETS1 [1]),RUNX1 binding intensity (RUNX1 [2]),ETS1 binding intensity (ETS1 [3]),RUNX1 binding intensity (RUNX1 [4])
GTCCCCGACTTCCGCTCTCGGTTGGTGGTTGGCTTT,2370,894,3430,2590
ACCATCCTGTAGTCTGTTAAGTGAGCAACCGCATTA,447,1130,948,1900
GTGAATGAGGGGGAAGGAAGTGGTTTGGAAAAATAC,1890,949,2790,962
TCAGCTGACACAGGAAGTGGTAAAGCTATTATCTGT,9480,735,16400,2730
AAACTACACCTCAGAGGATGTGGTTCCTTCTCTCAT,1130,854,1730,946
TCAAGAAAACAGGAAACTCTCAAAACCAAGTTCTGA,1430,773,1830,931
GCCCACTTCCTGCCGTAAGAGAAAACCACTAACACA,890,1970,2190,4760
TGCGAGCACCCGGAAGCCGCTTGCGGGCTCCCGGAG,2840,701,5620,999
TGGGGCCCGGAAGCGCTGGCGCCTTGCGGCCAGAAG,1500,707,3180,952
AAATCACATACCCGGAAACCACATGCACAGAAGTGG,1480,1090,3060,2090
GCCCAGGGAAGCACTTCCTGCGGGGCGCGGTGCAGC,1030,744,1270,1500
TCTGGCTTCCTGTCTTAATAGGGCTTTGTGGTGTGC,762,832,1080,2040
GGGGACCGGAAAGGGAGGGGTGGGCCGCAGGCGCCG,786,766,680,1150
TCCCTCATGAGCTTCTTCCGCCCGCAACACGAGACT,481,1280,481,1840
ATCTTCCGTAGCAGTCAGGTGTTTTGTGGTTTGCAG,460,1490,1300,2670
GCTCCTGGCCCGCACTTCCGACCACACACTGGGGAC,557,1180,592,1610
GTTGTCTTGCCCAAAGGAAGTGGTTACTAGACCAGA,1770,793,4870,1490
TCCTCCGTTTCCGTAGTTCCGAGTTGCGGTTTCTCC,487,12000,3790,15200
AGCCGCCACTTCCTGTCTCTGCGGGTGCATGCTCTT,3730,863,5990,3580
